Assay outcomes as filed in PubChem BioAssay.
Hits are enriched below; roughly 19% of the tested compounds scored in any of these assays.
HT1080 IDH1KD tx: kills HT-1080 cells with IDH1 knockdown. HT-1080 IDH1 knockdown viability, ATP luminescence, 48 h. Potency, µM (titrated, usually from 46.1 µM), hits mostly cytotoxic. 2% of 360,000 active
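Viability of IDH1-knockdown HT-1080 fibrosarcoma cells was assessed by CellTiter-Glo after 48 h at 37 °C with titrated compound; concentration-effect curves were classified by fit quality and response size.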
IL1B secr inh: inhibitors of inflammasome signaling (IL-1 beta secretion) | 4.7% of 360,000 active | activity change, % at 57.5 µM | AID 743279 | THP-1 LPS/ATP IL-1B secretion, AlphaLISA, 16 h; stronger effect = lower value; in the data active = activity change below about -50%; inconclusive = mostly about -30% to -49%
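THP-1 cells pretreated 1 hr with compounds (up to 57.5 uM final), then stimulated with LPS (250 ng/mL final) plus ATP (1.25 mM final); secreted IL-1B measured by AlphaLISA after 16 hr, decreased signal indicating inhibition.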
HT1080NT lethal: kills 2HG-producing HT-1080-NT fibrosarcoma cells | HT-1080-NT fibrosarcoma viability, CellTiter-Glo ATP luminescence, 48 h | Potency, µM (doses to about 46.1 µM), most hits filed as cytotoxic | 1.6% of 360,000 active | AID 686970;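 note: NT is the 2HG producing partner of a matched IDH1 knockdown line; nearly all actives have a fitted effect of over 55% in size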
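Viability by CellTiter-Glo luminescence after 48 h compound exposure at 37C of HT-1080-NT cells (750/well, RPMI, 5% FBS). % activity scaled between DMSO wells and medium-only wells, then curve-fitted and categorized by curve class.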
DT40 TDP1 no CPT: qHTS for Inhibitors of human tyrosyl-DNA phosphodiesterase 1 (TDP1): qHTS in cells in absence of CPT; AID 686978, 2013; Potency, µM (top dose mostly 46.2 µM), usual class: inhibitors; 15% of 420,000 active; DT40 Tdp1-/- hTDP1 cells, no CPT, ATP luminescence, 48 h; note: nearly all actives have a fitted effect of over 55% in size
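Growth kinetics read by CellTiter-Glo luminescence after ≥48 hr at 37 °C. Cells: DT40 Tdp1-/- stably carrying human TDP1, 400 per well, compound exposure in the absence of CPT (DMSO vehicle).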
DT40 TDP1 CPT: DT40-hTDP1 cell growth loss with CPT; AID 686979; Potency, µM (doses to about 46.2 µM), actives largely listed as inhibitors; chicken DT40 Tdp1-/-;hTDP1 cells + 20 nM CPT, ATP luminescence, 48 h; 12% of 420,000 active; note: nearly all actives have a fitted effect of over 55% in size
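Chicken DT40 Tdp1-/- cells complemented with human TDP1, 400 cells/well, exposed to compounds plus 20 nM camptothecin for at least 48 h at 37 C; viability read as ATP content by CellTiter-Glo luminescence.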
Numbers stand for hits; . = inactive; ? = inconclusive; / = not tested or not shown; ! = repeats disagree; [ ] = remark or other dose. Unless noted, calls come from the whole dose curve; as a rule, active = well fitted curve in the direction sought with a large enough effect; inconclusive = small, poorly fitted or top-dose-only effect, or another doubt; inactive = no such curve, though single readings can be large; an effect the other way counts as inactive or inconclusive.

SMILES	HT1080 IDH1KD tx	IL1B secr inh	HT1080NT lethal	DT40 TDP1 no CPT	DT40 TDP1 CPT
COc1cccc(NC(=O)N2CCN(c3nc(-c4cccc(OC)c4)cs3)CC2)c1	.	.	.	5.2µM	5.2µM
COc1cc(-c2ccc(Cl)cn2)cc2c1OCCN(C(=O)c1ccccc1-n1cccn1)C2	/	/	/	?	.
CC12C=CC(=O)C=C1C(F)CC1C3CCC(O)(C(=O)CO)C3(C)CC(O)C12F (configuration not stated)	?	.	?	?	.
CCOC(=O)c1cc2c(=O)n3ccccc3nc2n(CC2CCCO2)c1=NC(=O)c1ccccc1C (configuration not stated)	/	/	/	.	.
COc1ccc(-c2nc(-c3ccccn3)ncc2S(C)(=O)=O)cc1	.	.	.	.	.
CC(C)(C)C(=O)N1CCN(c2nc3ccc(Cl)cc3s2)CC1	.	?	.	23.1µM	?
COc1cc(/C=N/N=C(/N)c2nonc2N)cc(Br)c1OCc1ccccc1C	?	.	?	?	?
CCOC(=O)c1c(NC(=O)CSc2c[nH]c3ccccc23)sc2c1CCCC2	?	.	?	?	?
Cc1csc2nc(SCC(=O)Nc3ccccc3F)[nH]c(=O)c12	.	.	.	.	.
COc1ccc(-n2c(=O)c3c4c(sc3n3c(=S)[nH]nc23)COC(C(C)C)C4)cc1 (configuration not stated)	.	.	.	.	.
COc1cc(C(=O)C(=O)N2CCC(Cc3ccccc3)CC2)cc2ccccc12	.	.	.	23µM	16µM
S=C(NCc1ccccn1)Nc1ccc(Cl)c(Cl)c1	.	-63.3	.	?	16.4µM
CNC(=S)N/N=C/c1c(C)cccc1Cl	.	.	.	?	?
CCOC(=O)c1cccc(NC(=O)c2ccco2)c1	.	.	.	.	.
CC(C)OP(=O)(OC(C)C)/C(C=O)=N\Nc1ccc([N+](=O)[O-])cc1	16µM	-90	21µM	?	16µM
O=C(C(=O)N1CCN(C(=O)c2ccco2)CC1)c1cc2ccccc2o1	.	.	.	.	.
COc1cc(OC)cc(C(=O)Nc2cccc(-c3cn4ccsc4n3)c2)c1	/	/	/	18µM	13µM
CCC(C)NCCCOc1c(C)cc(C)cc1Br (configuration not stated)	?	-76	?	12µM	?
CCc1cc2c(cc3c(=O)n(CC(=O)NCCCN4CCCCCC4)nc(CC)n32)s1	.	.	.	?	?
Cc1c(C(=O)NCc2ccccc2CN2CCCC2)oc2ccc(F)cc12	.	.	.[9.24 µM]	?	21µM
C=C(c1ccccc1Cl)[n+]1ccccc1	.	.	.	7.3µM	12µM
COc1ccc(N(CC(=O)NC2CCCC2)C(=O)Cn2nnc(-c3ccc(F)cc3)n2)cc1	.	.	.	.	.
C#CCCOC(=O)N1C2=NC(C(=O)OC)=C(C(=O)OC)[C@@H]3N(C)c4ccccc4[C@]23C[C@H]1C(=O)OC	.	.	.	.	.
CCOc1ccc(NC(=O)CCn2c(-c3ccc(F)cc3)cc(C(C)=O)c2C)cc1	/	/	/	23µM	21µM
O=c1[nH]c2ccc(Cl)cc2c(-c2ccccc2)c1N1CCN(CCO)CC1	?	.	11.2µM	?	?
SMILES	HT1080 IDH1KD tx	IL1B secr inh	HT1080NT lethal	DT40 TDP1 no CPT	DT40 TDP1 CPT
CC1(Cc2ccc(F)cc2)C(=O)Nc2ccc(-c3cccnc3)cc21 (configuration not stated)	.	.	.	10µM	23µM
CCN(Cc1ccccc1)C(=O)CN1C(=O)NC2(CC(C)CC(C)(C)C2)C1=O (configuration not stated)	.	.	.	?	?
Cc1noc(C)c1C(=O)N1CCC[C@@]2(CCN(C(=O)Nc3ccccc3)C2)C1	/	/	/	.	?
CC1CC(C)CN(S(=O)(=O)c2cc3c(cc2Cl)NC(=O)CO3)C1 (configuration not stated)	.	.	.	?	.
CC([NH2+][O-])C(C)(C)NO (configuration not stated)	.	.	.	.	.
CN(NC(=O)c1ccccc1F)c1ccc([N+](=O)[O-])cn1	.	.	.	.	.
COc1ccccc1-c1oc2ccccc2c1C#CC1(O)CCCCC1	?	.	?	?	.
COC(=O)c1cc(CSc2nc3ccc(C)cc3[nH]2)oc1C	.	.	.	18.4µM	16.4µM
O=C(NC1CCCc2ccccc21)c1cnn2c1NC(=C1CC1)C=C2C(F)F (configuration not stated)	.	/	.	20µM	11µM
O=C(N/C(=C/C=C\c1ccccc1)C(=O)N1CCOCC1)c1ccc(Br)cc1	.	.	.	.	?
CC(=O)C12CCCCC1CC1[C@@H]3CC(C)C4=CC(=O)CC[C@]4(C)C3CC[C@@]12C (some centres not stated)	?	.	.	15µM	?
COc1ccc(C(=O)/C=C/C(=O)N(Cc2ccc(F)cc2)C(C(=O)NC2CCCCC2)c2ccncc2)c(O)c1 (configuration not stated)	.	-64	.	?	?
O=C(COC(=O)/C=C/c1ccccc1[N+](=O)[O-])NC1CC1	.	.	.	20.6µM	?
CC(C)CCNC(=O)c1ccc2c(SCC(=O)O)c3c(nc2c1)CCCC3	.	.	.	.	.
COc1ccccc1CNc1cc(-c2ccccc2OC)ncn1	/	/	/	2.9µM	4.6µM
C=C[C@](C)(O)CCC1C(=C)CC(O)C2C(C)(C)CCCC12C (some centres not stated)	/	/	/	9.2µM	?
CCOC(=O)C1=C[C@@H](C(C)(C)C)N(S(=O)(=O)c2ccc(C)cc2)[C@H]1c1ccc(OC)cc1	.	.	.	21µM	?
COC(=O)C(CCSC)NC(=O)Cn1ncc2c(=O)oc3ccccc3c21 (configuration not stated)	.	-55.0	.	.	?
O=S(=O)(Cc1cc(Cl)nc(-c2ccccc2)n1)c1ccccc1	?	-70	.	?	.
COc1cc(C2C(=O)N(C3CCCCCC3)CC(=O)N2CCc2ccccc2)ccc1OC(C)C (configuration not stated)	/	/	/	13µM	16µM
COc1ccc(C(=O)NCCc2csc(-c3ccc(Cl)cc3)n2)c(OC)c1	/	/	/	23µM	?
Cc1cc(C)c2c(CN3CCN(Cc4ccc5c(c4)OCO5)CC3)cc(=O)oc2c1	.	.	.	16µM	?
CCOC(=O)c1sc(C)c2c1NC(c1ccc(Cl)cc1)NC2=O (configuration not stated)	?	.	?	?	?
COc1cccc2c(=O)n(CC(=O)Nc3ccccc3)ccc12	.	.	.	.	.
Clc1ccc(-c2noc(CSc3nnc(-c4ccncc4)n3-c3ccccc3)n2)cc1	?	-56	?	?	?
O=[N+]([O-])c1ccc(N2CCCCC2)nc1	.	.	.	.	.
Cc1ccc(C)c(N2CCN(C(=O)Cn3ncc4c([nH]c5ccc(C)cc54)c3=O)CC2)c1	.	.	.	13µM	15µM
Cc1cc(N2CCN(C)CC2)nc2ccc(NC(=O)CCC3CCCC3)cc12	.	.	.	?	?
